Test systems include HCT-15 colon; HT29 colon; SNB-75 CNS; SNB-19 CNS; U251 CNS; PC-3 prostate; SK-MEL-5 melanoma; UACC-62 melanoma; LOX IMVI melanoma; SK-MEL-28 melanoma; SK-MEL-2 melanoma; EKVX NSCLC; SN12C renal; UO-31 renal; TK-10 renal; ACHN renal; A498 renal; CCRF-CEM leukemia; MOLT-4 leukemia; SR leukemia.
Holding throughout (test): NCI-60 one-dose screen, 48 h (100 = growth as untreated, 0 = no growth, -100 = all killed)
Holding throughout (conditions): 10 µM unless noted

This is an account of results in PubChem BioAssay (NCI).

About 83,000 compounds went through this panel and 20% of them were active in at least one assay; those are over-represented in the sample as a whole.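 Treatment: one concentration, 48 hours, 96-well format. Scoring: percent growth, with anything below 10 considered active.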 Unmarked numbers belong to inactive results. Activity calls are given as the source filed them.

As for `c1ccc(-c2n(Cc3ccc4ccccc4n3)cc[n+]2Cc2ccc3ccccc3n2)cc1`, the growth is 102% in the assay on HCT-15 colon; 22.8% in the assay on HT29 colon; 42.6% in the assay on SNB-75 CNS; 8.24% (active) in the assay with SNB-19 CNS; 14.7% with U251 CNS; 27% in the assay with PC-3 prostate. The growth in the assay with SK-MEL-5 melanoma is -73.4% (active); in the assay with UACC-62 melanoma, -10.3% (active); in the assay on LOX IMVI melanoma, 19.5%; in the assay with SK-MEL-28 melanoma, 24.5%; with SK-MEL-2 melanoma, -5.81% (active); in the assay on EKVX NSCLC, 70.2%. Besides, the growth with SN12C renal is 22.1%; with UO-31 renal, 76.5%; with TK-10 renal it was 58.7%; in the assay on ACHN renal it was 96.8%; in the assay with A498 renal, 56.1%; in the assay on CCRF-CEM leukemia it was 28.4%. Also, the growth in the assay on MOLT-4 leukemia was 37.9%; in the assay on SR leukemia it was 25.1%.
As for `COc1cc2nc3c(=O)n(CCN(C)C)cnn3c(=O)c2cc1OC`, the growth in the assay with HCT-15 colon was 103%; in the assay on HT29 colon it was 101%; in the assay with SNB-75 CNS, 76.4%; with SNB-19 CNS, 105%; in the assay with U251 CNS it was 107%; in the assay on PC-3 prostate it was 102%. The growth with SK-MEL-5 melanoma was 98.7%; with UACC-62 melanoma, 101%; with LOX IMVI melanoma, 97.9%; with SK-MEL-28 melanoma it was 102%; with SK-MEL-2 melanoma, 101%; in the assay on EKVX NSCLC, 95.7%. Also, the growth was 104% with SN12C renal; 89.6% in the assay with UO-31 renal; 103% with TK-10 renal; 105% in the assay on ACHN renal; 92.7% in the assay with A498 renal; 146% in the assay on CCRF-CEM leukemia. Also, the growth in the assay with MOLT-4 leukemia was 104%; in the assay with SR leukemia, 105%.
`CCOC(=O)c1c(C)nc2c(c1N)CC(=O)N2CCc1ccccc1`: the growth in the assay on HCT-15 colon is 17.2%; in the assay with HT29 colon it was 6.02% (active); in the assay on SNB-75 CNS, 80.1%; in the assay with SNB-19 CNS, 22.4%; in the assay with U251 CNS, 31.8%; with PC-3 prostate it was 17.3%. Moreover, the growth in the assay on SK-MEL-5 melanoma is 3.27% (active); in the assay with UACC-62 melanoma, 32.1%; in the assay on LOX IMVI melanoma, 9.25% (active); with SK-MEL-28 melanoma, 39.9%; in the assay with SK-MEL-2 melanoma it was 39.2%; in the assay with EKVX NSCLC, 55.9%. The growth was 24.3% in the assay with SN12C renal; 36.6% in the assay with UO-31 renal; -3.79% (active) in the assay with TK-10 renal; 34.2% with ACHN renal; 11.9% in the assay on A498 renal; 9.62% (active) with CCRF-CEM leukemia. Moreover, the values for the growth in the assay on MOLT-4 leukemia and in the assay on SR leukemia were 18.6% and 3.16% (active), respectively.
As to `COc1cc(C(=O)N2CCN(c3ccccc3OC)CC2)c(NC(=O)c2cnccn2)cc1OCc1ccccc1`, the growth was 81.9% in the assay on HCT-15 colon; 106% in the assay on HT29 colon; 102% with SNB-75 CNS; 85.9% in the assay on SNB-19 CNS; 83.2% in the assay with U251 CNS; 70.9% in the assay on PC-3 prostate. Besides, the growth in the assay on SK-MEL-5 melanoma was 78.4%; in the assay with UACC-62 melanoma, 73.3%; in the assay on LOX IMVI melanoma, 75.5%; with SK-MEL-28 melanoma, 132%; with SK-MEL-2 melanoma, 85.7%; in the assay with EKVX NSCLC it was 57.2%. Moreover, the growth in the assay with SN12C renal was 88.6%; in the assay with UO-31 renal, 39%; with TK-10 renal, 102%; in the assay with ACHN renal, 92.5%; with A498 renal it was 84.9%; in the assay on CCRF-CEM leukemia, -44% (active). Also, the figures for the growth in the assay with MOLT-4 leukemia and in the assay with SR leukemia were 52.4% and 60.7%, respectively.
For `COc1cc2c(Nc3ccc(NC(=O)Nc4ccc(Cl)c(C(F)(F)F)c4)c(Cl)c3)ncnc2cc1OCCCN1CCN(C)CC1`, the growth in the assay on HCT-15 colon is 86.7%; with HT29 colon, 1.14% (active); with SNB-75 CNS it was 31.3%; with SNB-19 CNS, -79% (active); in the assay on U251 CNS, -89.5% (active); with PC-3 prostate it was -25.3% (active). Also, the growth was -44.6% (active) in the assay on SK-MEL-5 melanoma; 0.23% (active) with UACC-62 melanoma; -88.3% (active) in the assay with LOX IMVI melanoma; 36.1% with SK-MEL-28 melanoma; -37.9% (active) in the assay with SK-MEL-2 melanoma; 52.5% with EKVX NSCLC. The growth with SN12C renal was 18.6%; in the assay with UO-31 renal it was 54.9%; in the assay on TK-10 renal it was 20.5%; in the assay on ACHN renal it was 35%; in the assay with A498 renal it was 39.7%; in the assay on CCRF-CEM leukemia, -15.4% (active). For the same molecule, the growth was -43.7% (active) in the assay on MOLT-4 leukemia and -40.5% (active) in the assay with SR leukemia.
Regarding `COc1ccc(NC(=O)Nc2ccc(Nc3nc(C)cc(Nc4ccc(C)cc4)n3)cc2)cc1`, the growth in the assay with HCT-15 colon was -78.9% (active); with HT29 colon it was -84.8% (active); with SNB-75 CNS it was -92.8% (active); with SNB-19 CNS, -69.2% (active); in the assay on U251 CNS it was -83.9% (active); in the assay on PC-3 prostate, -93.3% (active). Also, the growth in the assay on SK-MEL-5 melanoma was -72.7% (active); in the assay with UACC-62 melanoma it was -83% (active); in the assay with LOX IMVI melanoma, -85.3% (active); with SK-MEL-28 melanoma, -76.8% (active); in the assay with SK-MEL-2 melanoma it was -61.9% (active); in the assay with EKVX NSCLC it was -70.9% (active). Also, the growth in the assay with SN12C renal was -71% (active); in the assay on UO-31 renal, -90.5% (active); in the assay on TK-10 renal, -95.9% (active); in the assay on ACHN renal, -99.6% (active); in the assay with A498 renal it was 107%; with CCRF-CEM leukemia, -7.9% (active). Besides, the results for the growth in the assay with MOLT-4 leukemia and in the assay on SR leukemia were -35.3% (active) and -37.1% (active), respectively.
In the case of `O=C1NCc2ccc3c(-c4cccc(Cl)c4)c[nH]c3c21`, the growth with HCT-15 colon is 27.2%; in the assay with HT29 colon it was 7.64% (active); in the assay on SNB-75 CNS, 13.2%; with SNB-19 CNS, 28.6%; in the assay on U251 CNS it was 16.3%; in the assay on PC-3 prostate, 17.2%. Also, the growth in the assay on SK-MEL-5 melanoma is 31.2%; with UACC-62 melanoma it was 27%; in the assay on LOX IMVI melanoma, 35%; in the assay on SK-MEL-28 melanoma, 62.2%; in the assay on SK-MEL-2 melanoma, 38.6%; with EKVX NSCLC, 28.7%. Besides, the growth is 36.8% with SN12C renal; 44.8% in the assay on UO-31 renal; 46.2% with TK-10 renal; 48.4% with ACHN renal; 24.7% in the assay with A498 renal; 17.4% in the assay with CCRF-CEM leukemia. Also, the growth was 18.1% with MOLT-4 leukemia and 20.4% with SR leukemia.
